# Source: PubChem BioAssay (The Scripps Research Institute Molecular Screening Center)
# PLCg1 inh – PLC-gamma1 enzyme inhibitors, primary screen, biochemical, fluorescence, purified enzyme | fluorogenic substrate | 0.84% of 370,000 active | 1-phosphatidylinositol 4,5-bisphosphate phosphodiesterase gamma-1 (Homo sapiens), P19174 | AID 720700, 2013 | inhibition, % at 12.2 µM; in the data active = inhibition above about 9.5%
# MsrA inh – bovine MsrA enzyme inhibitors, primary screen, biochemical, absorbance, HTS; Methionine sulfoxide reductase A (Bos taurus); purified bovine MsrA, absorbance read-out; inhibition, % at 15.5 µM; 0.75% of 360,000 active;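 also: 0% = vehicle wells with enzyme and 100% = reference inhibitor wells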
# PLCb3 inh – human PLC-beta3 inhibitors, primary screen, biochemical, fluorescence; inhibition, % at 12.2 µM; Purified PLC-beta3, fluorogenic substrate; 1-phosphatidylinositol 4,5-bisphosphate phosphodiesterase beta-3 (Homo sapiens), Q01970; 0.18% of 370,000 active; AID 720704, 2013; in the data active = inhibition above about 11%;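 also: 0% = median of compound wells on plate and 100% = full blocker control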
# Target sequence (Q01970 whole entry, looked up): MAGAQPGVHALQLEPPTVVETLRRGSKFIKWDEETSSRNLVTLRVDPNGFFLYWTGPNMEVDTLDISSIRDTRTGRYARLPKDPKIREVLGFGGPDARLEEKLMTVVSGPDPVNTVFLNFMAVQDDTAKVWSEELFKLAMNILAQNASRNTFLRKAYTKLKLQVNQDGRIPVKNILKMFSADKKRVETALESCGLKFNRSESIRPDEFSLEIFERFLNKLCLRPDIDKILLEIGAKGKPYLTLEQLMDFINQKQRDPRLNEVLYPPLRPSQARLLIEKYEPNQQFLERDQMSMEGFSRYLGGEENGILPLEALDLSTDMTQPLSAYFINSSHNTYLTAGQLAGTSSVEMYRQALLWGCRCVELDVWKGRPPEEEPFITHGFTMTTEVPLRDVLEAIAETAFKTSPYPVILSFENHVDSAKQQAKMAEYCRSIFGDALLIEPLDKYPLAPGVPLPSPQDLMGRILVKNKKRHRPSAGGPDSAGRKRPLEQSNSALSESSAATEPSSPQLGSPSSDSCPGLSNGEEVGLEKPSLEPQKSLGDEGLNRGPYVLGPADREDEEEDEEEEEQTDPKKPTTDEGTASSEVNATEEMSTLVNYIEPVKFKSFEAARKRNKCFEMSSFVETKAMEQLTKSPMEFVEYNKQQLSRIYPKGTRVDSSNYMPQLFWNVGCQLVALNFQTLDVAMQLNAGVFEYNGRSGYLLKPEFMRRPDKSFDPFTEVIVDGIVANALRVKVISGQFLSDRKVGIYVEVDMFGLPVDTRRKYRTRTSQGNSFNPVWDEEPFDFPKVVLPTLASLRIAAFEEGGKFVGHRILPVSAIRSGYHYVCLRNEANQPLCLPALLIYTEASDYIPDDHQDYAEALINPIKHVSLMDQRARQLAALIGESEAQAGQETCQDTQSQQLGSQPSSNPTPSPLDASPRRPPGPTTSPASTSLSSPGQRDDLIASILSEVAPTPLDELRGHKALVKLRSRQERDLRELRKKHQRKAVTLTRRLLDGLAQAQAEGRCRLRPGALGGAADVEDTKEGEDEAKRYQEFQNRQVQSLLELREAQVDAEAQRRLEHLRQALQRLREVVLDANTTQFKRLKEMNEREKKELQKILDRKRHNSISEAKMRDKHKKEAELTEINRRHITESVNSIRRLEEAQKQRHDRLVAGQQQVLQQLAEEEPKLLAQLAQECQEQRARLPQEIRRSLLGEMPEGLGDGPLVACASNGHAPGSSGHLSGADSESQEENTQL
# MsrA act – bovine MsrA enzyme activators, primary screen, biochemical, absorbance, HTS. Methionine sulfoxide reductase A (Bos taurus). purified bovine MsrA, absorbance read-out. activation, % at 10.6 µM. 0.3% of 360,000 active; in the data active = activation above about 7.5%;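 also: 0% = vehicle and 100% = reference activator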
# MsrA inh confirm – bovine MsrA inhibitors, retest, confirmation, biochemical, absorbance, HTS | shares compounds with MsrA inh | purified bovine MsrA, absorbance read-out | inhibition, % at 15.5 µM | 41% of 2,300 active | AID 651822, 2012;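 also: coupled to thioredoxin reductase with NADPH and selenocystamine and DMSO as substrate; 0% = vehicle only and 100% = full effect of reference inhibitor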
# * = called active by the depositor; i = inactive; . = no result given. An excerpt weighted towards active compounds, which were near 1.9% of everything screened. Rule as the data show it, unless noted: active = inhibition above about 4.5%; inactive = the rest.
SMILES,PLCg1 inh,MsrA inh,PLCb3 inh,MsrA act,MsrA inh confirm
CC(/C=C/c1ccc2c(c1)OCO2)=N/NC(=O)c1cccnc1,-30,7.2*,-27,-4,5.5*
Cc1cc(C)c(O)c(-c2n[nH]c3c2C(c2cccc(O)c2)N(Cc2ccco2)C3=O)c1 (stereo unspecified),6,2,7,-2,.
NS(=O)(=O)c1ccc(N=NN2CCCCC2)cc1,1,5.3*,4,-5,2
COc1ccc(-c2c(C#N)c(N)n(N)c(=O)c2C#N)cc1Cl,-11,4,-22,0,.
CCOC(=O)c1c(C)[nH]sc1=S,1,4.9*,-2,5,3
O=S(=O)(c1ccccc1F)N1CCc2ccccc2C1,4,-1,2,-3,.
O=C(/C(C=Nc1cccc(C(F)(F)F)c1)=C(/O)c1ccco1)C(F)(F)F,1,2,7,-4,.
CC(=O)N(C(C)=O)S(=O)(=O)c1ccc(N=NN2CCCCC2)cc1,8,5.0*,-1,-2,4
Cn1c(=O)n(C)c2cc(/C=N/NC(=O)c3ccc(Cl)cc3Cl)ccc21,-33,4,-36,-3,.
Cc1ccc(Sc2ccc([N+](=O)[O-])cc2[N+](=O)[O-])nc1,4,4.8*,4,-2,3
O=C(N/N=C/c1ccco1)c1cc2ccccc2o1,-13,6.0*,-23,-6,7.6*
CCOc1ccc(N(CC(=O)NC2CCCC2)C(=O)CCC(=O)Nc2ccccn2)cc1,1,-1,1,-2,.
COCCNC(=O)/C(C#N)=C/c1cccc(/C=C(\C#N)C(=O)NCCOC)c1,2,-1,1,-2,.
CCOC(=O)[C@]12CCCCC/C=C\1N(CCc1ccc(Cl)cc1)C(=O)[C@H]2CC(=O)NCCCCc1ccccc1,-5,.,-4,.,.
Cn1cnc([N+](=O)[O-])c1S(=O)(=O)Oc1ccc(Cl)cc1,5,23*,-10,-1,13*
O=S1(=O)c2ccc(N3CCC[C@@H]3CO)cc2O[C@@H]2CCN1C2,-4,.,-4,.,.
COc1ccc(/C=C2\SC(N)=NC2=O)cc1,3,4.8*,-7,-4,5.0*
CCn1c(-c2csc(-c3ccc(Cl)cc3)n2)n[nH]c1=S,1,-1,1,3,.
Cc1cccc(CCNC(=O)CSc2nc3c([nH]2)c(=O)n(C)c(=O)n3C)c1,-1,.,-3,.,.
COc1cc(-c2c(C#N)c(N)nc3[nH]c(=S)[nH]c(=O)c23)ccc1O,4,5.0*,1,0,4
CN1CCN(CC(=O)Nc2cc(N3CCOCC3)ccc2[N+](=O)[O-])CC1,1,4.8*,1,-3,0
C=Cc1ccc(CC2(C)C(=O)Nc3ccc(-c4cccnc4)cc32)cc1 (stereo unspecified),4,13*,-6,-3,6.3*
CC/C(=N\Nc1ccc([N+](=O)[O-])cc1[N+](=O)[O-])c1ccc(O)cc1,3,6.7*,-2,-2,1
CCn1cc(C(=O)N2CCN(c3ccc(OC)cc3)CC2)c2cc(OC)c(OC)cc2c1=O,5,1,-17,-4,.
NC(=N\N=Cc1ccccc1)/C(N)=N/N=Cc1ccccc1,1,2,1,-2,.
SMILES,PLCg1 inh,MsrA inh,PLCb3 inh,MsrA act,MsrA inh confirm
O=c1oc2ccccc2c(NCc2ccccc2F)c1[N+](=O)[O-],-1,8.8*,0,-8,7.2*
O=C(N/C(=C\c1ccc(Br)cc1)c1nc2ccccc2[nH]1)c1ccco1,-8,6.5*,-17,-14,4
CCOC(=O)C1=C(O)/C(=C/c2ccc(OCC(=O)O)c(OCC)c2)SC1=Nc1ccc(OC)cc1,-43,4.7*,-55,-2,3
O=C(N/N=C/c1cnc2ccccc2n1)c1cccc(F)c1,2,5.8*,-1,-6,4
COc1cc2c(cc1OC)CN(c1ccc([N+](=O)[O-])cc1Cl)CC2,-5,4.8*,-5,-1,1
COc1ccc(CCNC(=O)c2csc3c2CCCC3)cc1OC,0,2,-3,-1,.
Cc1[nH]nc2c1C(c1ccsc1)C1=C(CC(C)(C)CC1=O)N2 (stereo unspecified),-325,4.7*,-382,-14,3
CS/C(=C/[N+](=O)[O-])Nc1cccc2c1C(C)CC2(C)C (stereo unspecified),1,23*,1,-4,20*
CN(C)CCNC(=O)c1cccc(-c2cnc3c(NC=O)cc(-c4cccs4)cn23)c1,-30,2,-41,-3,.
COc1cccc(S(=O)(=O)N(C)C[C@@H]2OCc3cnnn3CCCC(=O)N([C@H](C)CO)C[C@@H]2C)c1,0,0,4,1,.
O=C1OCCN1C(=O)[C@H]1[C@H](c2ccc([N+](=O)[O-])cc2)C(c2cccc(Cl)c2)=NN1c1ccc(Br)cc1,-11,1,-11,-4,.
NC(=O)NOCc1ccc(F)cc1Cl,-3,1,-4,-4,.
Oc1ccc(C=NN=Cc2ccco2)c(O)c1,-247,4.9*,-319,-6,5.4*
CCc1ccc(/C=C2\SC(=S)N(CCCC(=O)Nc3ccccn3)C2=O)cc1,0,0,-1,1,.
C=CCN1[C@H](C)COc2cc(N3CCSCC3)ccc2S1(=O)=O,1,.,3,.,.
O=c1[nH]ncc(N/N=C/c2ccccc2)c1Cl,-8,7.2*,-11,-16,6.8*
Nc1nc2ccccc2n1/N=C/c1ccc2c(c1)OCO2,-2,19*,-12,-8,14*
CCc1n[nH]c(=S)n1/N=C/c1cc(Br)c(OC)cc1OC,-6,16*,-3,-5,10*
CCC(C)c1ccc(S(=O)(=O)Nc2cccnc2)cc1 (stereo unspecified),1,0,-4,-1,.
CC(C)C[C@H]1COc2c(Cl)cccc2S(=O)(=O)N1Cc1ccc(F)cc1F,5,0,2,.,.
COc1ccc(NC(=S)Nc2cc(C)[nH]n2)cc1Cl,0,0,-6,-1,.
COCCCN1C(=O)[C@H](CC(=O)NCc2ccc(C)o2)[C@]2(C(=O)OC)CCCCC=C12,-2,.,-1,.,.
Nc1ccc(C=Cc2ccc(N)cc2)cc1,-40,5.2*,-56,-15,4
C[C@@H]1CN([C@@H](C)CO)C(=O)CCCn2nncc2CO[C@H]1CN(C)C(=O)Nc1ccc(-c2cccs2)cc1,-18,0,-27,-1,.
CCN(CC)c1ccc(C=C2C(=O)OC3(CCCCC3)OC2=O)cc1,4,4,-3,-4,.
O=C(N/C(=C/c1cccs1)c1nc2ccccc2[nH]1)c1ccccc1,-22,5.1*,-29,-4,6.0*
CCCN(C)C1CN(Cc2cn(Cc3ccc(OC)cc3)nn2)S(=O)(=O)C1 (stereo unspecified),1,1,4,-4,.
Cc1cc(/C=C(\C#N)C(=O)O)c(C)n1CC(C)C,-4,7.2*,-9,-3,3
Cc1ccc(C)c(S(=O)(=O)N/N=C/c2ccc(N(C)C)cc2)c1,6,5.4*,8,-1,2
COCCNC(=O)/C(C#N)=C1\N=C(NC(=O)c2ccco2)c2ccccc21,4,4.8*,1,-4,3
